An excerpt weighted towards active compounds, which were near 8% of everything screened.
SW480 rerep: A quantitative high throughput screen for small molecules that induce DNA re-replication in SW480 colon adenocarcinoma cells | SW480 DNA re-replication, Hoechst DNA content imaging, 48 h | Potency, µM (doses to about 46.1 µM), for the others: top-dose re-replication activation, actives largely listed as activators | 340,000 tested, 1.8% active | AID 624297, 2012; note: % of control where 0% means no effect; nearly all actives have a fitted effect of over 55% in size
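SW480 cells exposed to compounds for 48 hr at 37 C, 5% CO2, then Hoechst-stained 40 min. Nuclear DNA content imaged by fluorescence scanning (405 nm excitation, 500-530 nm emission); re-replication scored as increased high-intensity nuclei.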
KB-3-1 cytotox: qHTS assay for MDR1-selective chemotherapeutics: Primary screen using the parental adenocarcinoma cell KB-3-1. KB-3-1 viability, CellTiter-Glo ATP luminescence, 72 h. Potency, µM (highest dose often 46.1 µM), hits mostly cytotoxic. 400,000 tested, 1.4% active. AID 1347075, 2019; note: % is set by controls: 0 for no effect and ±100 for the full control effect; nearly all actives have a fitted effect of over 60% in size
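Multi-concentration cytotoxicity screen in KB-3-1 cells grown in DMEM lacking phenol red with 10% FBS. After 72 h at 37 °C with compound, ATP-dependent luminescence was recorded.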
HT1080NT lethal: qHTS for induction of synthetic lethality in tumor cells producing 2HG: qHTS for the HT-1080-NT fibrosarcoma cell line | HT-1080-NT fibrosarcoma viability, CellTiter-Glo ATP luminescence, 48 h | Potency, µM (titrated, usually from 46.1 µM), without a hit: at the top dose activity, negative = less viability, most hits filed as cytotoxic | 360,000 tested, 1.6% active;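 note: NT is the 2HG producing partner of a matched IDH1 knockdown line; 0% = DMSO-treated cells and -100% = media-only wells without cells; nearly all actives have a fitted effect of over 55% in size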
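HT-1080-NT fibrosarcoma cells (2HG-overproducing), 750 cells/well in RPMI with 5% FBS, dosed after 2 h and incubated 48 h at 37C. CellTiter-Glo luminescence normalized to DMSO and no-cell wells; concentration-response curves fitted and classed.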
KB-V1 MDR tox: qHTS assay for MDR1-selective chemotherapeutics: Primary screen using the drug-selected MDR subline cells KB-V1; KB-V1 MDR cells viability, CellTiter-Glo, 72 h; AID 1347076, 2019; Potency, µM (doses to about 46.1 µM), usual class: cytotoxic; 400,000 tested, 3.4% active; note: % is set by controls: 0 for no effect and ±100 for the full control effect; nearly all actives have a fitted effect of over 60% in size
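Compound-treated KB-V1 multidrug-resistant cells, 72 h, 37 degrees C; viability by CellTiter-Glo. Fitted qHTS curves give the values.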
MCF10A rereplic: A quantitative high throughput screen for small molecules that induce DNA re-replication in MCF 10a normal breast cells; 350,000 tested, 2.9% active; Potency, µM (titrated, usually from 46.1 µM), for inactives: top-dose activity, positive = re-replication, hits mostly activators; MCF 10A DNA re-replication, Hoechst nuclear intensity, 48 h; note: % of control where 0% means no effect; nearly all actives have a fitted effect of over 50% in size
HT1080 IDH1KD tx: qHTS for induction of synthetic lethality in tumor cells producing 2HG: qHTS for the HT-1080-IDH1KD cell line; HT-1080 IDH1 knockdown viability, ATP luminescence, 48 h; Potency, µM (titrated, usually from 46.1 µM), without a hit: at the highest dose activity, negative = toxicity, actives largely listed as cytotoxic; 360,000 tested, 2% active; AID 686971, 2013;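 note: 0% = DMSO wells and -100% = cell-free medium wells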
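IDH1KD HT-1080 cells, 750/well, RPMI + 5% FBS; compound pinned after 2 h settling; 48 h, 37 °C; CellTiter-Glo luminescence; % activity normalised to DMSO and no-cell wells; curves fitted, classed by r2 and efficacy.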
* = called active by the depositor; [ ] = another dose, or the depositor's remark. Calls come from the whole dose curve; as a rule, active = well fitted curve in the direction sought with a large enough effect; inconclusive = small, poorly fitted or top-dose-only effect, or another doubt; inactive = no such curve, though single readings can be large; an effect the other way counts as inactive or inconclusive. Potency is the fitted concentration of half-maximal effect.

What do the screens show for `N#C/C(=C\c1ccc(OCc2ccccc2)cc1)C(N)=O`?
SW480 rerep: -29%; KB-3-1 cytotox: inactive; HT1080NT lethal: -6%; KB-V1 MDR tox: inactive; MCF10A rereplic: inconclusive; HT1080 IDH1KD tx: 0%

Results for Cc1nc(Nc2ccc(Cl)cc2Cl)sc1C(=O)Nc1ccccc1 ?
SW480 rerep: 3%; KB-3-1 cytotox: inactive; HT1080NT lethal: 18%; KB-V1 MDR tox: inconclusive; MCF10A rereplic: -6%; HT1080 IDH1KD tx: 26%

What do the screens show for `COc1cc2c(cc1OC)C(C)N(S(=O)(=O)c1cn(C)cn1)CC2` (stereo not drawn)?
SW480 rerep: -8%; KB-3-1 cytotox: inactive; HT1080NT lethal: 23%; KB-V1 MDR tox: inactive; MCF10A rereplic: -2%; HT1080 IDH1KD tx: -1%

What do the screens show for `O=C1NC(Cc2ccc(O)cc2)c2nc3cc(Cl)ccc3c(=O)n2-c2cc(Cl)ccc21` (stereo not drawn)?
SW480 rerep: 4%; KB-3-1 cytotox: inconclusive; HT1080NT lethal: -23%; KB-V1 MDR tox: inactive; MCF10A rereplic: inconclusive; HT1080 IDH1KD tx: inconclusive

What do the screens show for `C[C@H](c1ccccc1)N1C[C@H](COCc2ccccc2)Oc2cc(N3CC[C@H](N(C)C)C3)ccc2S1(=O)=O`?
KB-3-1 cytotox: inconclusive; HT1080NT lethal: 23µM*; KB-V1 MDR tox: inconclusive; HT1080 IDH1KD tx: 15µM*

Results for O=S(=O)(c1ccc(Cl)cc1)N1CCCC1c1nc2ccccc2s1 (stereo not drawn) ?
SW480 rerep: 1%; KB-3-1 cytotox: inconclusive; HT1080NT lethal: 3%; KB-V1 MDR tox: inactive; MCF10A rereplic: 20%; HT1080 IDH1KD tx: -17%

Results for O=C(CSc1nc2cc(Cl)c(Cl)cc2[nH]1)c1ccc2c(c1)OCO2 ?
SW480 rerep: -7%; KB-3-1 cytotox: 15µM*; HT1080NT lethal: -25%; KB-V1 MDR tox: 8.2µM*; MCF10A rereplic: 2%; HT1080 IDH1KD tx: -18%

What do the screens show for `Nn1c(SCC(=O)Nc2nc3ccccc3s2)nncc1=O`?
SW480 rerep: 2%; KB-3-1 cytotox: inactive; HT1080NT lethal: -3%; KB-V1 MDR tox: inactive; MCF10A rereplic: 9%; HT1080 IDH1KD tx: -22%

What do the screens show for `CC1C2(C)OC(=N)C(C#N)(C(C)O2)C1(C#N)C#N` (stereo not drawn)?
SW480 rerep: 1.3µM*; KB-3-1 cytotox: inactive; HT1080NT lethal: 18%; KB-V1 MDR tox: inactive; MCF10A rereplic: inconclusive; HT1080 IDH1KD tx: 1%

What do the screens show for `O=C(Cc1nc2ccccc2[nH]1)c1cccc([N+](=O)[O-])c1`?
SW480 rerep: inconclusive; KB-3-1 cytotox: inconclusive; HT1080NT lethal: 2%; KB-V1 MDR tox: inactive; MCF10A rereplic: 7.3µM*; HT1080 IDH1KD tx: -7%

What do the screens show for `CC1(C)CC(=O)C(C=Nc2ccc(O)cc2)=C(O)C1`?
SW480 rerep: -8%; KB-3-1 cytotox: inactive; HT1080NT lethal: inconclusive; KB-V1 MDR tox: inactive; MCF10A rereplic: -1%; HT1080 IDH1KD tx: -2%[9.24 µM]

How did C=CCn1c(COc2ccccc2F)nnc1SCC(=O)c1c[nH]c2ccccc12 do in these assays?
SW480 rerep: -6%; KB-3-1 cytotox: inconclusive; HT1080NT lethal: 0%; KB-V1 MDR tox: 13µM*; MCF10A rereplic: 17%; HT1080 IDH1KD tx: -13%

Results for COc1ccc(/C=N/NC(=O)c2nc(Cl)c(Cl)c(N)c2Cl)cc1COc1ccc(F)cc1F ?
SW480 rerep: inconclusive; KB-3-1 cytotox: inactive; HT1080NT lethal: inconclusive; KB-V1 MDR tox: inactive; MCF10A rereplic: 15µM*; HT1080 IDH1KD tx: -12%[9.24 µM]

How did CCOC(=O)N1CCN(C(=O)C[C@@H]2C[C@@]3(C(=O)OC)CCCCC=C3N(Cc3ccc4c(c3)OCO4)C2=O)CC1 do in these assays?
KB-3-1 cytotox: inactive; HT1080NT lethal: 1%; KB-V1 MDR tox: inactive; HT1080 IDH1KD tx: 4%

What do the screens show for `COc1ccc(NC(=O)c2csc(C)c2)cc1OC`?
SW480 rerep: inconclusive; KB-3-1 cytotox: inactive; HT1080NT lethal: 6%; KB-V1 MDR tox: inactive; MCF10A rereplic: 9%; HT1080 IDH1KD tx: 17%

How did Cc1ccc(NC(=O)[C@@H](C)NC(=O)[C@@H]2Cc3ccccc3CN2)cc1 do in these assays?
SW480 rerep: 1%; KB-3-1 cytotox: inactive; HT1080NT lethal: 9%; KB-V1 MDR tox: inactive; MCF10A rereplic: -3%; HT1080 IDH1KD tx: inconclusive

Results for COc1cccc(CN2CCN(Cc3cc(OC)c(OC)cc3[N+](=O)[O-])CC2)c1 ?
SW480 rerep: 5%; KB-3-1 cytotox: inactive; HT1080NT lethal: 7%; KB-V1 MDR tox: 21µM*; MCF10A rereplic: 13%; HT1080 IDH1KD tx: 2%

How did O=C(/C=C/c1ccco1)N1CCN(C/C=C/c2ccccc2)CC1 do in these assays?
SW480 rerep: 7%; KB-3-1 cytotox: inactive; HT1080NT lethal: 19%; KB-V1 MDR tox: 15µM*; MCF10A rereplic: inconclusive; HT1080 IDH1KD tx: 7%

How did Cc1noc(C)c1C(=O)Nc1ccc(F)cc1 do in these assays?
SW480 rerep: -98%; KB-3-1 cytotox: inactive; HT1080NT lethal: 18%; KB-V1 MDR tox: inactive; MCF10A rereplic: -4%; HT1080 IDH1KD tx: 9%

Results for O=C(CN1CCCCC1)N1c2ccccc2Oc2ccccc21 ?
SW480 rerep: 3%; KB-3-1 cytotox: inactive; HT1080NT lethal: 1%; KB-V1 MDR tox: inactive; MCF10A rereplic: inconclusive; HT1080 IDH1KD tx: -3%

Results for COC(=O)c1c(NC(=O)CCl)sc(C(=O)N2CCOCC2)c1C ?
SW480 rerep: inconclusive; KB-3-1 cytotox: inconclusive; HT1080NT lethal: 7.3µM*; KB-V1 MDR tox: inconclusive; MCF10A rereplic: inconclusive; HT1080 IDH1KD tx: 18µM*

Results for CN(C)S(=O)(=O)c1cccc(C(=O)c2nccn2C)c1 ?
SW480 rerep: 0%; KB-3-1 cytotox: inactive; HT1080NT lethal: 8%; KB-V1 MDR tox: inactive; MCF10A rereplic: -2%; HT1080 IDH1KD tx: 24%

Results for O=C(NN=C(Cc1ccccc1)Cc1ccccc1)c1ccccc1O ?
SW480 rerep: 18µM*; KB-3-1 cytotox: inactive; HT1080NT lethal: -16%; KB-V1 MDR tox: inconclusive; MCF10A rereplic: 12%; HT1080 IDH1KD tx: -20%

What do the screens show for `Cc1ccc(C2=NN=C(NC(=O)CSc3nnc4c5ccccc5n(C)c4n3)SC2)cc1`?
SW480 rerep: inconclusive; KB-3-1 cytotox: inconclusive; HT1080NT lethal: inconclusive; KB-V1 MDR tox: inconclusive; MCF10A rereplic: -45%; HT1080 IDH1KD tx: 29µM*
